Source: PubChem BioAssay (National Center for Advancing Translational Sciences (NCATS))
In the library only some 2.3% were active in any assay of this set; here they are far more common.
Tau fibril FP: inhibitors of human tau fibril formation; 0.39% of 280,000 active; Potency, µM (doses to about 57.7 µM), for the others: top-dose activity, negative = inhibition, usual class: inhibitors; K18 P301L tau heparin fibrillization, Alexa594 FP, 6 h; AID 1468; P10636; also: potency is read from the fitted curve at half-maximal effect; nearly all actives have a fitted effect of over 55% in size
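Human K18 P301L fragment (15 uM unlabeled plus 0.24 uM Alexa 594-labeled) in 100 mM sodium acetate pH 7 with compound, aggregation induced by 20 uM heparin for 6 hr at 37 C. ThT (30 uM) added for 1 hr, then Alexa 594 FP read.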
Tau fluor counter: counter-screen for tau fibril formation inhibitors | tau K18 P301L Alexa594 fluorescence, heparin fibrillization | Potency, µM (series often up to 57.7 µM), without a hit: top-dose activity change, negative = decrease | 0.93% of 280,000 active | AID 1463; also: potency is read from the fitted curve at half-maximal effect; nearly all actives have a fitted effect of over 55% in size
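Human tau K18 P301L (15 uM unlabeled, 0.24 uM Alexa 594-labeled) in 100 mM sodium acetate pH 7 with 20 uM heparin, 6 hr at 37 C. ThT 30 uM added, 1 hr ambient; Alexa 594 FP and total fluorescence read at 555/632 nm.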
USP1-UAF1 inh: USP1/UAF1 (human) deubiquitinase inhibition | O94782 | recombinant USP1/UAF1, Ub-Rhodamine cleavage fluorescence | Potency, µM (top dose mostly 57.1 µM), without a hit: at the top dose activity change, negative = inhibition, most hits filed as inhibitors | 0.23% of 390,000 active; also: potency is read from the fitted curve at half-maximal effect; nearly all actives have a fitted effect of over 60% in size
Target sequence (O94782 whole entry, looked up): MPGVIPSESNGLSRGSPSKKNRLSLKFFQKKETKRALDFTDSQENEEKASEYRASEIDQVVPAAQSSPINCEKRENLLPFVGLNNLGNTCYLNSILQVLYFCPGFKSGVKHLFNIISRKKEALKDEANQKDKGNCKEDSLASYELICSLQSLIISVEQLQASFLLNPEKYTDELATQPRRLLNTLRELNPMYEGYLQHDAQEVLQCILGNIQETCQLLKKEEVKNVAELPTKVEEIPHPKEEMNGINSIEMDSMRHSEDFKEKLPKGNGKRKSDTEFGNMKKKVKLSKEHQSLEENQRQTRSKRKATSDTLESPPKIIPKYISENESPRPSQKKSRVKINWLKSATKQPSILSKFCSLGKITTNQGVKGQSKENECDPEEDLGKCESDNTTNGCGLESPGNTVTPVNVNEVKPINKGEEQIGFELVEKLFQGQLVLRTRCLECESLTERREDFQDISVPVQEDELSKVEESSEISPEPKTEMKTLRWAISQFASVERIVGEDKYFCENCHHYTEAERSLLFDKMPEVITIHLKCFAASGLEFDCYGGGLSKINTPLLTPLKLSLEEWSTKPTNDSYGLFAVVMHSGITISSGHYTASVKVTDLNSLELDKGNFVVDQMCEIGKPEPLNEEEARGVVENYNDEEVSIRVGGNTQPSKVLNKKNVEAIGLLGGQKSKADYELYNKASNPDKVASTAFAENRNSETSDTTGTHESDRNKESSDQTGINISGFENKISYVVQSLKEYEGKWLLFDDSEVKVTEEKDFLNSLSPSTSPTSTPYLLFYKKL
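Step one: compound is pinned into 1nM USP1/UAF1 in HEPES pH 7.8 buffer with TCEP. Step two: 15 min room-temperature incubation. Step three: Ub-Rho (150nM final) starts cleavage, tracked by fluorescence over six one-minute reads.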
Coupling enz: counter-screen for Giardia aldolase inhibitors: coupling enzyme system. coupling enzyme system counterscreen, AmpLite Red fluorescence. activity change, negative = inhibition, % at 58.2 µM, hits read low. 0.67% of 290,000 active. AID 2472; in the data active = activity change below about -30%
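First, compound is pin-transferred into glyceraldehyde-3-phosphate coupling-enzyme reagent at 57.5 uM final and held 10 min at RT. Next, substrate, coupling system and AmpLite Red are added. After 20 min RT, fluorescence (525/598 nm) is read.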
Tau ThT inhib: inhibitors of human tau fibril formation, thioflavin T binding | recombinant tau K18 P301L, heparin-induced fibrillization, ThT fluorescence | 2.1% of 270,000 active | Potency, µM (doses to about 57.4 µM), for inactives: at the highest dose activity, negative = inhibition, most hits filed as inhibitors | AID 1460; also: potency is read from the fitted curve at half-maximal effect; nearly all actives have a fitted effect of over 55% in size
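ThT emission at 510 nm, taken 1 hr after adding 30 uM dye, quantifies aggregates formed when 20 uM heparin acts on human tau K18 P301L for 6 hr at 37 C.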
* hit, by the source's call; u = inconclusive; x = not tested or not shown; ! = not confirmed by another sample; [ ] = another dose, or the depositor's remark. Unless noted, calls follow the shape of the dose curve; as a rule, active = well fitted curve in the direction sought with a large enough effect; inconclusive = small, poorly fitted or top-dose-only effect, or another doubt; inactive = no such curve, though single readings can be large; an effect the other way counts as inactive or inconclusive. % is scaled to controls: 0 for no effect and ±100 for the full control effect.

SMILES	Tau fibril FP	Tau fluor counter	USP1-UAF1 inh	Coupling enz	Tau ThT inhib
O=C(c1ccc2nc(-c3ccco3)c(-c3ccco3)nc2c1)N1CCN(c2ccccc2)CC1	-2%	u	-20%	-40*	u
Cc1cccc(NC(=O)CN2C(=O)c3cccnc3Oc3ccc(Cl)cc32)c1C	-2%	-17%	-1%	x	u
CCSc1nn(CC(=O)Nc2cccc(Cl)c2)c(N)c1S(=O)(=O)c1ccc(OC)cc1	u	u	u	x	21%
CCc1ccc(-c2nn(CC(=O)NCc3ccccc3)c3c2cnc2ccc(C)cc23)cc1	-5%	-2%	-20%	x	-3%
COC(=O)C1CC(O)CN1C(=O)NC1CCCCC1 (stereo not drawn)	2%	-7%	0%	3	0%
CCNc1ccc(S(=O)(=O)N2CCOCC2)cc1NCC(=O)Nc1cccc(Br)c1	x	x	-11%	x	x
C=CCOC(=O)N[C@@H](c1ccc(Br)cc1)C(C(C)=O)C(C)=O	u	-2%	x	4	-1%
CC1(C)CC(=O)c2c(oc3cc(O)c(O)cc23)C1	u	u	-20%	-62*!	28µM*
CC/C=C\CC[C@H](OC(=O)c1ccc(Br)cc1)C1=CCCCC1=O	-6%[11.6 µM]	-3%[11.6 µM]	x	0	-7%[11.5 µM]
O=C(c1cc(-c2ccco2)nn1-c1cccc(Cl)c1)N1CCCCC1	u	-23%	-22%	0	28µM*
O=C1C2C=CC=CC2=NC(=S)N1CCN1CCC(=C(c2ccc(F)cc2)c2ccc(F)cc2)CC1 (stereo not drawn)	u	u	x	x	-14%
CCOC(=O)c1c(C)oc2c1C(=O)c1ccccc1C2=O	-4%	-17%	u	-43*	u
Cc1ccc(S(=O)(=O)Nc2nc(C)c(NC(=O)Nc3ccc(Cl)cc3Cl)s2)cc1	1%	14µM*[quencher]	-2%	7	22µM*
CCn1c(SCC(=O)NNC(=O)c2ccc(C)cc2)nnc1-c1ccco1	-6%	0%	-15%	3	7%
NS(=O)(=O)c1ccc(Nc2ccc3cc(S(=O)(=O)N4CCCCC4)ccc3n2)cc1	x	x	-22%	x	x
Cc1c(C2=CCN(S(=O)(=O)c3ccc(CC(C)C)cc3)CC2)c2ccccc2n1CC(=O)N1CCCC1	-4%	-15%	u	x	-10%
COc1ccc2c(c1)-c1c(ssc1=S)C(C)(C)N2S(=O)(=O)c1ccc(C)cc1	-8%	-26%	-7%	1	-11%
CCOc1ccccc1-c1nnc2n1N=C(c1ccc(OC)cc1)CS2	x	x	x	-1	x
CCOC(=O)c1ccc(N=Nc2c(C)c(C#N)c(O)[nH]c2=O)cc1	-5%	-29%	-26%	-1	1.4µM*
CC1=C(C(=O)Nc2ccc(C)cc2C)C(c2ccccc2F)n2nc(SCC(=O)c3ccc(C)cc3)nc2N1 (stereo not drawn)	u	27%	-16%	x	u
CCOc1ccc2[nH]c(=O)c(CN(Cc3nnnn3Cc3ccco3)C3CCCCC3)cc2c1	u	-28%	-3%	-23	22µM*
CC1(c2ccccc2)NC(=O)N(CC(=O)N(CC(=O)Nc2ccccc2C(F)(F)F)Cc2ccco2)C1=O (stereo not drawn)	x	x	-26%	x	x
N#CC1=C(N)Oc2n[nH]c(-c3cccs3)c2C1c1cccs1 (stereo not drawn)	-15%	u	-26%	-12	28µM*
O=C1C(Cl)=C(N2CCOCC2)C(=O)N1c1ccccc1Cl	20µM*	u	-12%	-4	14µM*
O=C(O)c1ccc(NC2=C/C(=N/S(=O)(=O)c3cccs3)c3ccccc3C2=O)cc1	x	x	5µM*	x	x
SMILES	Tau fibril FP	Tau fluor counter	USP1-UAF1 inh	Coupling enz	Tau ThT inhib
O=C(Nc1cc(Cl)cc(Cl)c1)c1cccc(OC(F)F)c1	20µM*	u	-17%	-3	u
CCN(CC)c1ccc(N=C2C(=O)Nc3ccccc32)cc1	x	x	32µM*	-11	x
COc1ccc2c(c1)c(=O)c(C(=O)c1ccccc1)cn2CC(=O)Nc1ccc2c(c1)OCO2	-1%	-29%	-14%	x	-10%
COc1ccc(-c2c(-c3cc(OC)cc(OC)c3)n(C)c3ccc(Br)cc23)cc1	x	x	-26%	x	x
CSc1nc(Nc2ccc(Cl)cc2)c(C#N)c(=O)[nH]1	x	x	-11%	6	x
Cc1cccc2c1[nH]c1nc(N/N=C\c3ccco3)nnc12	-7%	-28%	x	-2	6.3µM*
COc1cccc(Cn2c(=O)n(CC3CCC(C(=O)NC(C)C)CC3)c(=O)c3sccc32)c1 (stereo not drawn)	2%	4%	-32%	x	-3%
CCC(=O)OCCNc1cc(Sc2nccn2C)c2nonc2c1[N+](=O)[O-]	-10%	u	-14%	-1	4.5µM*
O=C(Nc1ccc(Oc2ccc3c(c2)C(=O)N(c2ccc(O)cc2)C3=O)cc1)c1cccs1	14µM*	2%	-3%	0	1%
Cc1ccccc1N=Nc1c(C)[nH]n(C(N)=S)c1=O	8%	-18%	-4%	2	14µM*
CC(C)(C)N=Cc1c(O)ccc2oc3c(c12)CCCC3	x	x	-17%	1	x
COC(=O)NC(CC(C)=O)c1ccc2c(c1)OCO2 (stereo not drawn)	-5%[11.6 µM]	-6%[11.6 µM]	x	1	-1%[11.5 µM]
